Several values for one entry are separate records, joined by “and”; a condition that tells them apart may be missing. Equal entries are not always repeated. Records with an inconclusive call do not appear. Some structures have more than one record in an assay (separate samples or runs), and their calls can disagree. Activity calls are given as the source filed them. Rule for the calls, unless noted: active = hit-call score of the fitted dose curve at least 0.9, where 1 is the maximum; inactive = score below 0.9.
Columns and labels:
[1] = ATG_TCF_b_cat_CIS: Attagene CIS-FACTORIAL HepG2 Assay for human T-Cell-Factor with beta-catenin (TCF/b-cat) (AID 2282965); details: HepG2 TCF/beta-catenin cis-reporter transcription, actives raise or lower the signal
How it was run: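 Using capillary electrophoresis as the read-out, labelled reporter cDNA fragments from transiently transfected HepG2 were sized and quantified. Exposure lasted 24 hours; activity in either direction was referenced to DMSO.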

[2] = ATG_TAL_CIS: Attagene CIS-FACTORIAL HepG2 Assay for human TAL Basal Promoter (AID 2282966); details: HepG2 Attagene cis-factorial TAL promoter reporter; actives raise or lower the signal;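 note: background control endpoint measuring basal TAL promoter reporter mRNA not a specific factor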
How it was run: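 Fluorescence of labelled reporter cDNA fragments, resolved by capillary electrophoresis, gave the readout. Human HepG2 liver cells carried transiently transfected cis-element reporter units and were treated for 24 hours; activity was fitted bidirectionally against DMSO.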

[3] = ATG_TGFb_CIS: Attagene CIS-FACTORIAL HepG2 Assay for human Transforming Growth Factor (TGF) (AID 2282967); details: HepG2 Attagene CIS TGFb reporter, mRNA transcription; actives raise or lower the signal
How it was run: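 HepG2 cells transiently transfected with cis-promoter-driven multiple reporter units measure endogenous TF activity; reporter mRNA quantified at 24 h by RT-PCR, FAM labeling, HpaI digestion and capillary electrophoresis. Bidirectional fit vs DMSO.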

[4] = molecular target: X-box-binding protein 1 (Homo sapiens) (UniProt P17861); experiment: ATG_Xbp1_CIS: Attagene CIS-FACTORIAL HepG2 Assay for human X-box Binding Protein 1 (XBP1) (AID 2282972); details: HepG2 XBP1 cis-element reporter, Attagene multiplex; actives raise or lower the signal
X-box-binding protein 1 (Homo sapiens), sequence (P17861 whole entry, looked up): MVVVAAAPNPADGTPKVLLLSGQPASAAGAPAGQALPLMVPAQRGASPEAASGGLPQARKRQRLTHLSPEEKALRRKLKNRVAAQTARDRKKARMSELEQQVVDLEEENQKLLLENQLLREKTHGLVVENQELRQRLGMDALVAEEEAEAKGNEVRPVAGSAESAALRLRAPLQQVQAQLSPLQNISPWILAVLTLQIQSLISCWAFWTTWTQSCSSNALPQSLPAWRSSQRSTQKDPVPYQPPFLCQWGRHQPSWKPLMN
How it was run: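 HepG2 cells transiently transfected with cis-regulated multiple reporter transcription units; endogenous transcription factor activity measured 24 hours after chemical dosing. Reporter mRNA quantified by RT-PCR, 6-FAM primer extension, HpaI digestion and capillary electrophoresis; bidirectional fitting versus DMSO.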

[5] = ATG_GAL4_TRANS: Attagene TRANS-FACTORIAL HepG2 Assay for GAL4 (Internal Marker) (AID 2282976; active = hit-call score of the fitted dose curve at least 0.9, where 1 is the maximum); details: HepG2 Attagene TRANS GAL4 internal marker reporter
How it was run: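 First, HepG2 cells were transfected with reporter units under GAL4-UAS control. Next, they were treated with chemical for 24 h. Finally, RNA was reverse-transcribed, PCR-amplified, FAM-labelled and resolved by capillary electrophoresis, with induction scored against DMSO.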

[6] = molecular target: Glucocorticoid receptor (Homo sapiens) (UniProt P04150); experiment: ATG_GR_TRANS: Attagene TRANS-FACTORIAL HepG2 Assay for human Glucocorticoid Receptor (GR) (AID 2282978; active = hit-call score of the fitted dose curve at least 0.9, where 1 is the maximum;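 note: activators score as hits since higher reporter transcript over DMSO is fitted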); details: HepG2 Attagene TRANS GR reporter, mRNA transcription
How it was run: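 HepG2 cells transiently transfected with multiplexed reporter units in which chimeric NR-GAL4 proteins drive GAL4-UAS reporters; 24 h compound exposure. Reporter mRNA measured by RT-PCR, 6-FAM labelling, HpaI digestion and capillary electrophoresis; gain-of-signal fitted versus DMSO.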

[7] = molecular target: Bile acid receptor (Homo sapiens) (UniProt Q96RI1); experiment: ATG_FXR_TRANS: Attagene TRANS-FACTORIAL HepG2 Assay for Farnesoid X Receptor (FXR) (AID 2282979; active = hit-call score of the fitted dose curve at least 0.9, where 1 is the maximum;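 note: hits raise reporter mRNA above DMSO so AC50 marks FXR activation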); details: HepG2 Attagene TRANS FXR-GAL4 reporter transcription
Bile acid receptor (Homo sapiens), sequence (Q96RI1 whole entry, looked up, the tested form may be a part): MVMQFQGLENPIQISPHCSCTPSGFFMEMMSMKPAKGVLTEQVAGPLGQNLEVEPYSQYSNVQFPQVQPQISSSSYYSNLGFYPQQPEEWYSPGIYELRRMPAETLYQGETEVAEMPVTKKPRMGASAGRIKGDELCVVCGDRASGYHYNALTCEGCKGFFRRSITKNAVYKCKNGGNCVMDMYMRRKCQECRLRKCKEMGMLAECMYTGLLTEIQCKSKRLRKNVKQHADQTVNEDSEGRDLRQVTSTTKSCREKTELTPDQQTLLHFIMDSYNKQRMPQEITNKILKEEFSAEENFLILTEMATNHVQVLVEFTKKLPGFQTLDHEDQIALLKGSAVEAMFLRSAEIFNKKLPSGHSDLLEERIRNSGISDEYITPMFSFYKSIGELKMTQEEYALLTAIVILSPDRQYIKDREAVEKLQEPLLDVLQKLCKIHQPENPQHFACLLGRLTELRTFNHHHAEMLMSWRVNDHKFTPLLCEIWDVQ
How it was run: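 Transient transfection of HepG2 with multiplexed GAL4-UAS reporter units; exogenous FXR-GAL4 chimera. Dose 24 h → TriZol RNA → oligo(dT) RT → PCR, 6-FAM primer extension, HpaI cut → CE. Gain vs DMSO.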

[8] = molecular target: Oxysterols receptor LXR-alpha (Homo sapiens) (UniProt Q13133); experiment: ATG_LXRa_TRANS: Attagene TRANS-FACTORIAL HepG2 Assay for human Liver X Receptor alpha (LXRa) (AID 2282980; active = hit-call score of the fitted dose curve at least 0.9, where 1 is the maximum); details: HepG2 Attagene TRANS reporter, LXRa transactivation
Oxysterols receptor LXR-alpha (Homo sapiens), sequence (Q13133 whole entry, looked up, the tested form may be a part): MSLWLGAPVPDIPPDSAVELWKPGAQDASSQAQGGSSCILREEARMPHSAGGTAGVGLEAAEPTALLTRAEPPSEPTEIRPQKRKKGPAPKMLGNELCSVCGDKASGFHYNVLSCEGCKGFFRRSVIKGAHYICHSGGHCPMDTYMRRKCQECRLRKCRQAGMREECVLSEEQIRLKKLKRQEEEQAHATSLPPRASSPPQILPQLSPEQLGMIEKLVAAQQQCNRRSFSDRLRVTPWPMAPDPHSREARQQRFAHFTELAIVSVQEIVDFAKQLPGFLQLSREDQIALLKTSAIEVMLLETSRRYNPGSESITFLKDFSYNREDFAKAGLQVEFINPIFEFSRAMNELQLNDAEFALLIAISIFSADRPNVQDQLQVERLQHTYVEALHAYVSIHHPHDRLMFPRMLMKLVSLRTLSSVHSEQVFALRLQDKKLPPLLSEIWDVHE
How it was run: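 Transfect HepG2 with GAL4-UAS multiplex reporter constructs (TRANS format, chimeric receptor-GAL4); treat 24 h; extract RNA, reverse-transcribe, PCR-amplify, FAM-label, HpaI-digest; resolve fragments by capillary electrophoresis. Upward response vs DMSO.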

[9] = molecular target: Oxysterols receptor LXR-beta (Homo sapiens) (UniProt P55055); experiment: ATG_LXRb_TRANS: Attagene TRANS-FACTORIAL HepG2 Assay for human Liver X Receptor beta (LXRb) (AID 2282981; active = hit-call score of the fitted dose curve at least 0.9, where 1 is the maximum); details: HepG2 Attagene TRANS GAL4-LXRb reporter, mRNA
Oxysterols receptor LXR-beta (Homo sapiens), sequence (P55055 whole entry, looked up, the tested form may be a part): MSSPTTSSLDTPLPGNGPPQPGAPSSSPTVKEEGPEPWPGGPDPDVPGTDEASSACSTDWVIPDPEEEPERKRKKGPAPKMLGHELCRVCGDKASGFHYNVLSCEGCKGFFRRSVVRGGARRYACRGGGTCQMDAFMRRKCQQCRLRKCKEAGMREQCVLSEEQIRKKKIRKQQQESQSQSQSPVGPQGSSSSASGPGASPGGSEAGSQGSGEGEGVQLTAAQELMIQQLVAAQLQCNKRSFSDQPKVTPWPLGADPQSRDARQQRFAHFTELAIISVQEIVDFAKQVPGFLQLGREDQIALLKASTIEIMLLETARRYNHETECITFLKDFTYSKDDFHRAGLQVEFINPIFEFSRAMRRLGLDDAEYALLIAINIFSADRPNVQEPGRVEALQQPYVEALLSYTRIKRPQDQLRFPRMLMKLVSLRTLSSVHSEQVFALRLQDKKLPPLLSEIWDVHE
How it was run: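 HepG2 cells transiently transfected with multiple reporter transcription units carrying chimeric NR-Gal4 proteins acting on GAL4-UAS reporters; compound exposure 24 h. Reporter mRNA quantified by RT-PCR, 6-FAM labelling, HpaI digestion and capillary electrophoresis; gain of signal versus DMSO.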

[10] = molecular target: Hepatocyte nuclear factor 4-alpha (Homo sapiens) (UniProt P41235); experiment: ATG_HNF4a_TRANS: Attagene TRANS-FACTORIAL HepG2 Assay for human Hepatocyte Nuclear Factor 4 alpha (HNF4a) (AID 2282982; active = hit-call score of the fitted dose curve at least 0.9, where 1 is the maximum); details: HepG2 HNF4a transactivation reporter, mRNA readout
Hepatocyte nuclear factor 4-alpha (Homo sapiens), sequence (P41235 whole entry, looked up, the tested form may be a part): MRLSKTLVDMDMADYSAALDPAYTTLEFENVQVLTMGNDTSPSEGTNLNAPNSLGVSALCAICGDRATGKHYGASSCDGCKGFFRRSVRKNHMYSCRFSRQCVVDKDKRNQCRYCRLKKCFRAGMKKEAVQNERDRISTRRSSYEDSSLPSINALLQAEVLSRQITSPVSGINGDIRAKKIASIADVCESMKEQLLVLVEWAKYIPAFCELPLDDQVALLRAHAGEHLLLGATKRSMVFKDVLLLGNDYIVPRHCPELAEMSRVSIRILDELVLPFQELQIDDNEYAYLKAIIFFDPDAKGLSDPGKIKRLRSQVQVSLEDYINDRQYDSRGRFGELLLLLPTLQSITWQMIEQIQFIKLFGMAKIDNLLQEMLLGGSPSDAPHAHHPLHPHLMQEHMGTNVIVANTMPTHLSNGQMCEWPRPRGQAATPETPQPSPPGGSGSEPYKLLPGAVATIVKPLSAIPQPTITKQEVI
How it was run: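 HepG2 cells transiently transfected with multiplexed GAL4-UAS reporter units responsive to chimeric NR-GAL4 proteins; compound exposure 24 h. Reporter mRNA quantified by RT-PCR, 6-FAM labelling, HpaI digestion and capillary electrophoresis; gain of signal versus DMSO baseline.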

[11] = ATG_M_06_TRANS: Attagene TRANS-FACTORIAL HepG2 Assay for M06 Transcription Factor (Internal Marker) (AID 2282983; active = hit-call score of the fitted dose curve at least 0.9, where 1 is the maximum;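 note: reporter transcript level by RT-PCR then capillary electrophoresis fluorescence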); details: HepG2 Attagene TRANS M06 internal marker reporter
How it was run: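 Transfect HepG2 with MRTUs → dose compounds 24 h → isolate RNA, oligo(dT) RT → PCR with reporter primers → 6-FAM primer extension → HpaI digest → CE fragment analysis. Positive direction vs DMSO.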

[12] = ATG_M_32_TRANS: Attagene TRANS-FACTORIAL HepG2 Assay for M32 Transcription Factor (Internal Marker) (AID 2282984; active = hit-call score of the fitted dose curve at least 0.9, where 1 is the maximum;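 note: transcript level of a background control reporter unit measured by RT-PCR and capillary electrophoresis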); details: HepG2 Attagene TRANS M32 internal marker reporter
How it was run: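 HepG2 cells transiently transfected with multiple GAL4-UAS reporter transcription units, dosed for 24 hours; reporter mRNA quantified by RT-PCR, 6-FAM primer extension, HpaI digestion and capillary electrophoresis. Gain-of-signal fitted versus DMSO baseline; internal background-control marker.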

[13] = molecular target: Transcriptional activator Myb (Homo sapiens) (UniProt P10242); experiment: ATG_Myb_CIS: Attagene CIS-FACTORIAL HepG2 Assay for human Myeloblastosis (Myb) Proto-Oncogene Transcription Factor (AID 2282986); details: HepG2 Attagene CIS-FACTORIAL Myb reporter transcription; actives raise or lower the signal
Transcriptional activator Myb (Homo sapiens), sequence (P10242 whole entry, looked up): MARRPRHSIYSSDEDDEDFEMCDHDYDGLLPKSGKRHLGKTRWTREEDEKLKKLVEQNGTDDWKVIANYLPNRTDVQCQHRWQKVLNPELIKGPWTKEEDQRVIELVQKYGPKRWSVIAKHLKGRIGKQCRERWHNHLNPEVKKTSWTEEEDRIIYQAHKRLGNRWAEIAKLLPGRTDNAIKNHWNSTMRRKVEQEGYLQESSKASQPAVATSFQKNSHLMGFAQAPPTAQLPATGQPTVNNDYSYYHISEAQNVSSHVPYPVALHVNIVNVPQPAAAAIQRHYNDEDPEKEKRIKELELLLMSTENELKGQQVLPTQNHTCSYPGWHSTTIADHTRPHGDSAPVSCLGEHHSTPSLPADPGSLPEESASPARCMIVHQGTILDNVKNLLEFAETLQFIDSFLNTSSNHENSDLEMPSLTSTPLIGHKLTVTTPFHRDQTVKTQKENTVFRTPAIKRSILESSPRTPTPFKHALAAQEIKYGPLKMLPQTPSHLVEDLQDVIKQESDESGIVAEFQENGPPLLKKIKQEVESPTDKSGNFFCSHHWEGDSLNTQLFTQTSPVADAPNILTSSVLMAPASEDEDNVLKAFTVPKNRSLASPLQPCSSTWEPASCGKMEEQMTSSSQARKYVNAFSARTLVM
How it was run: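 HepG2 cells were transiently transfected with cis-regulated multiple reporter transcription units reflecting endogenous Myb activity, then exposed to compound for 24 hours. Reporter mRNA was measured by RT-PCR with capillary electrophoresis; bidirectional fitting versus DMSO baseline.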

[14] = molecular target: Nuclear respiratory factor 1 (Homo sapiens) (UniProt Q16656); experiment: ATG_NRF1_CIS: Attagene CIS-FACTORIAL HepG2 Assay for human Nuclear Respiratory Factor 1 (NRF1) Orphan Gene (AID 2282987); details: HepG2 NRF1 cis-element reporter, Attagene multiplex; actives raise or lower the signal
Nuclear respiratory factor 1 (Homo sapiens), sequence (Q16656 whole entry, looked up): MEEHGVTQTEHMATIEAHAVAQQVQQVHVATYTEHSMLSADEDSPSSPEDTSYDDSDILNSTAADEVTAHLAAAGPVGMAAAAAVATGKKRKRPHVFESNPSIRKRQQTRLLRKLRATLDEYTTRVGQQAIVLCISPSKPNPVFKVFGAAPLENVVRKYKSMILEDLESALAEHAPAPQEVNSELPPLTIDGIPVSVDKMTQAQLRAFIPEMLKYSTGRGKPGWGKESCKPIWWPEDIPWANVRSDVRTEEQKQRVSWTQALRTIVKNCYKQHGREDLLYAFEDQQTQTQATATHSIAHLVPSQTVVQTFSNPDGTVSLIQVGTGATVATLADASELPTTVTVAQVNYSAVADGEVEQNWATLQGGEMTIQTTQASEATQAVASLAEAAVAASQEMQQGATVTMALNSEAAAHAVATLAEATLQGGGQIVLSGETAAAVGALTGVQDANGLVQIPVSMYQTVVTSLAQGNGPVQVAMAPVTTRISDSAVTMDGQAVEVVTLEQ
How it was run: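 HepG2 cells transiently transfected with multiple reporter transcription units under cis-regulatory promoter control, so endogenous transcription-factor activity is read. After 24 h compound exposure, reporter mRNA quantified by RT-PCR, fluorescent labelling, HpaI digestion and capillary electrophoresis; bidirectional fitting versus DMSO.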

[15] = ATG_NFI_CIS: Attagene CIS-FACTORIAL HepG2 Assay for human Nuclear Factor I (NFI) (AID 2282989); details: HepG2 cis-regulatory reporter, NFI response element transcription; actives raise or lower the signal
How it was run: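 Endogenous TF activity in HepG2 cells transiently transfected with cis-element-driven multiplexed reporter units, read 24 h after dosing. Reporter mRNA quantified by RT-PCR, 6-FAM labelling, HpaI digestion and capillary electrophoresis; bidirectional fit versus DMSO.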

[16] = ATG_VDRE_CIS: Attagene CIS-FACTORIAL HepG2 Assay for human Vitamin D Receptor Element (VDRE) (AID 2282968); details: HepG2 VDRE cis-reporter transcription, actives raise or lower the signal
How it was run: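 HepG2 cells transiently transfected with cis-element reporter units, dosed 24 h; reporter mRNA measured by RT-PCR, 6-FAM labeling, HpaI digestion and capillary electrophoresis. Activity fitted bidirectionally against DMSO baseline.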

[17] = molecular target: Estrogen receptor (Homo sapiens) (UniProt P03372); experiment: ATG_ERa_TRANS: Attagene TRANS-FACTORIAL HepG2 Assay for human Estrogen Receptor alpha (ERa) (AID 2282970; active = hit-call score of the fitted dose curve at least 0.9, where 1 is the maximum); details: HepG2 Attagene TRANS ERa GAL4 reporter, mRNA
Estrogen receptor (Homo sapiens), sequence (P03372 whole entry, looked up, the tested form may be a part): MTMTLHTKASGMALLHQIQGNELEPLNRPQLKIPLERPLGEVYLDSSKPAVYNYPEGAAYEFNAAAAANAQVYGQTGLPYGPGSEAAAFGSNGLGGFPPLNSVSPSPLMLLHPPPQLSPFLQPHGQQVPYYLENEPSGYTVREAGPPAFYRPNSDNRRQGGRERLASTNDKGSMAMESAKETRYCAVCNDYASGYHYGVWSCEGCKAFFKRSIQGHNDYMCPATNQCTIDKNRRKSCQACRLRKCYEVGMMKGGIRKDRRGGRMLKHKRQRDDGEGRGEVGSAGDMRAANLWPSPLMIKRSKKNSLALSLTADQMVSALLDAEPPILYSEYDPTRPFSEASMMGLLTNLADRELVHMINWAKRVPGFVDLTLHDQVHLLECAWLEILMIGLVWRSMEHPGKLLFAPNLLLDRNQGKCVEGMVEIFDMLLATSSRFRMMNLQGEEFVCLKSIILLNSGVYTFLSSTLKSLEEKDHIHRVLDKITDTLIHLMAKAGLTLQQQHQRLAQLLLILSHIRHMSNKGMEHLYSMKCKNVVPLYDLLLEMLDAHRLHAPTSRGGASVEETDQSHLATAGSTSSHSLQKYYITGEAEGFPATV
How it was run: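 Human liver HepG2, transient transfection of multiple GAL4-UAS reporter units; TRANS format (exogenous NR-Gal4 chimera). 24 h dosing. Readout: reporter mRNA, RT-PCR, 6-FAM primer extension, HpaI digest, capillary electrophoresis. Positive direction vs DMSO.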

[18] = molecular target: Steroid hormone receptor ERR1 (Homo sapiens) (UniProt P11474); experiment: ATG_ERRa_TRANS: Attagene TRANS-FACTORIAL HepG2 Assay for human Estrogen-Related Receptor alpha (ERRa) (AID 2282971; active = hit-call score of the fitted dose curve at least 0.9, where 1 is the maximum); details: HepG2 Attagene TRANS reporter, ERRa transactivation
Steroid hormone receptor ERR1 (Homo sapiens), sequence (P11474 whole entry, looked up, the tested form may be a part): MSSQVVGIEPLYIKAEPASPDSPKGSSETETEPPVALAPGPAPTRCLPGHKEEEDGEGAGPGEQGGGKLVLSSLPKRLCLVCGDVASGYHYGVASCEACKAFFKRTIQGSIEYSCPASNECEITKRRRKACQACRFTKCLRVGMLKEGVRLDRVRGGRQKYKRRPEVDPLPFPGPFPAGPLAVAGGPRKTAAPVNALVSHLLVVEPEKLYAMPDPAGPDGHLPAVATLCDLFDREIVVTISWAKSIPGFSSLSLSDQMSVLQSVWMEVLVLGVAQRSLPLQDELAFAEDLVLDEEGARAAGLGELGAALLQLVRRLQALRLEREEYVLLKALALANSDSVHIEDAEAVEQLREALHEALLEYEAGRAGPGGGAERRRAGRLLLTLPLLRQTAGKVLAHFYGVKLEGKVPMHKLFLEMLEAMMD
How it was run: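 Reporter transcript induction was quantified by RT-PCR and capillary electrophoresis of FAM-labelled, HpaI-cut products after 24 h treatment of HepG2 cells carrying transiently transfected GAL4-UAS reporter units and an exogenous ERRa-Gal4 fusion; activity scored as increase over DMSO.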

Measured: AC50

O=c1c(-c2ccc(O)cc2)coc2cc(O)ccc12
active: [1] 27.9 µM
inactive: [1] | [2] | [3] | [4] | [5] | [6] | [7] | [8] | [9] | [10] | [11] | [12] | [13] | [14] | [15]

CCc1ccc(CCOc2ccc(CC3SC(=O)NC3=O)cc2)nc1 (stereo not given)
not listed: [7] | [11] | [12] | [18]
inactive: all other assays above

CC(C)(C)c1cccc(C(C)(C)C)c1O
active: [1] 173 µM | [17] 61.4 µM | [4] 144 µM | [8] 49.7 µM | [15] 159 µM
not listed: [10] | [11] | [16] | [18]
inactive: all other assays above

CCCCC(CC)COC(=O)CCCCC(=O)OCc1ccccc1 (stereo not given)
not listed: [5] | [6] | [7] | [8] | [10] | [12] | [18]
inactive: all other assays above

CC(C)(C)CC(C)(C)c1ccc(O)c(-n2nc3ccccc3n2)c1
inactive: [1] | [2] | [3] | [4] | [7] | [11] | [13] | [14] | [15]
active: [16] 6.7 µM | [17] 26.8 µM

CCCOC(=O)c1ccc(O)cc1
active: [16] 139 µM | [17] 6.31 µM and 20.8 µM | [4] 73.5 µM
inactive: [1] | [2] | [3] | [16] | [18] | [4] | [5] | [6] | [7] | [8] | [9] | [10] | [11] | [12] | [13] | [14] | [15]

OC1CCC(C2CCCCC2)CC1 (stereo not given)
not listed: [10] | [17]
inactive: all other assays above

CCc1nn(C2CCCCC2)c2cc(C3(C#N)CCC(C(=O)O)CC3)ccc12 (stereo not given)
active: [1] 52.3 µM | [16] 48.7 µM | [14] 100 µM
not listed: [5] | [8] | [9] | [10] | [18]
inactive: all other assays above

— PubChem BioAssay (EPA / NIEHS)
